Our source for the binding signal and Kd values is article PMC5913336, “True equilibrium measurement of transcription factor-DNA binding affinities using automated polarization microscopy”.

Chain of D (Q24533 127-229): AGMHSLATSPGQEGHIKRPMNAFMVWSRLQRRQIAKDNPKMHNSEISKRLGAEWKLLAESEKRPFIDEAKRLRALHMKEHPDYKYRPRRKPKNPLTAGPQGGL

The first assay has as its target D (Drosophila melanogaster, UniProt Q24533 127-229). Kind of assay: FP; 33 mM phosphate pH 7.0, 90 mM NaCl, 0.01% Tween 20, 0.1 mM DTT, 0.5% agarose; room temperature. The following applies: tags: N-GST (pGEX-6P-1, kept); dsDNA, one strand shown.
GACCATTGTTCTAG: the binding signal is 1.95 Kd / Kd of best base at the position.

TACCATTGTTCTTG: the binding signal was 1.36 Kd / Kd of best base at the position.

For GGCCATTGTTCTTG, the binding signal was 1.18 Kd / Kd of best base at the position.

GACCATTGTTCGTG: the binding signal was 3.61 Kd / Kd of best base at the position.

With GACCATTGTTCTTT, the binding signal was 1.16 Kd / Kd of best base at the position.

Take GACCATCGTTCTTG: the binding signal was 34.5 Kd / Kd of best base at the position.

As to GACCATTGTTTTTG, the binding signal is 2.05 Kd / Kd of best base at the position.

With GACCATTTTTCTTG, the binding signal is 40.5 Kd / Kd of best base at the position.

In the case of GACCATTGTTCTGG, the binding signal is 1.95 Kd / Kd of best base at the position.

Consider GACCATTGATCTTG, for which the binding signal is 31.7 Kd / Kd of best base at the position.

As to GACTATTGTTCTTG, the binding signal was 2.24 Kd / Kd of best base at the position.

For GACCATTGTTCTTG, the equilibrium dissociation constant (Kd) is around 2.3 nM.

Consider GACCATTGTGCTTG, for which the binding signal is 11.9 Kd / Kd of best base at the position.

For the sequence GACCATGGTTCTTG, the binding signal was 39.1 Kd / Kd of best base at the position.

For the sequence GCCCATTGTTCTTG, the binding signal was 1.11 Kd / Kd of best base at the position.

With GACAATTGTTCTTG, the binding signal was 10.4 Kd / Kd of best base at the position.

In the case of GTCCATTGTTCTTG, the binding signal was 1.08 Kd / Kd of best base at the position.

With GACCATTATTCTTG, the binding signal is 14.1 Kd / Kd of best base at the position.

As for GATCATTGTTCTTG, the binding signal is 2.05 Kd / Kd of best base at the position.

GACCATTGTTATTG: the binding signal was 3.41 Kd / Kd of best base at the position.

Take CACCATTGTTCTTG: the binding signal was 1.12 Kd / Kd of best base at the position.

GACCATTGTCCTTG: the binding signal is 8.08 Kd / Kd of best base at the position.

For AACCATTGTTCTTG, the binding signal is 1.37 Kd / Kd of best base at the position.

Turning to GACGATTGTTCTTG, the binding signal was 12.4 Kd / Kd of best base at the position.

Consider GACCATAGTTCTTG, for which the binding signal is 40.3 Kd / Kd of best base at the position.

As for GACCATTGTTCTTC, the binding signal is 1.12 Kd / Kd of best base at the position.

Take GACCATTGTACTTG: the binding signal was 8.66 Kd / Kd of best base at the position.

On to GACCATTCTTCTTG, for which the binding signal is 17.3 Kd / Kd of best base at the position.

As to GACCACTGTTCTTG, the binding signal was 40.3 Kd / Kd of best base at the position.

Turning to GACCATTGGTCTTG, the binding signal is 54.3 Kd / Kd of best base at the position.

For GACCATTGTTCTCG, the binding signal is 1.79 Kd / Kd of best base at the position.

As for GACCATTGTTCTTA, the binding signal is 1.16 Kd / Kd of best base at the position.

For GACCAGTGTTCTTG, the binding signal is 33 Kd / Kd of best base at the position.

With GACCGTTGTTCTTG, the binding signal is 26 Kd / Kd of best base at the position.

Consider GAACATTGTTCTTG, for which the binding signal was 10.5 Kd / Kd of best base at the position.

In the case of GACCATTGCTCTTG, the binding signal is 46 Kd / Kd of best base at the position.

For GACCATTGTTCATG, the binding signal was 2.96 Kd / Kd of best base at the position.

For a further assay, the target named is T1, Slp1-FL (Drosophila melanogaster, UniProt P32030).
T1 sequence: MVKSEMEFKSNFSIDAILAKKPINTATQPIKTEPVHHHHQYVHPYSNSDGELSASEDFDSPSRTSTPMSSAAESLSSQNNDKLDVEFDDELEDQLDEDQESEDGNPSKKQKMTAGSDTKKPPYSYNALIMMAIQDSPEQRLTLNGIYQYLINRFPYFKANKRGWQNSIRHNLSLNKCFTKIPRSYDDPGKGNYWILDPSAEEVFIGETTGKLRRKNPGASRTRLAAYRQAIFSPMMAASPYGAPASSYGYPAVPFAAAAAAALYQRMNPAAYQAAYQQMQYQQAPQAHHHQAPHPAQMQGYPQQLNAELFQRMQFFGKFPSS
The description is as above. As to conditions: tags: N-GST (pGEX-6P-1, kept); dsDNA, one strand shown.
On to ACGGGTTTACACTTA, for which the binding signal was 20.1 Kd / Kd of best base at the position.

Take ACGTGTTTACACTTA: the equilibrium dissociation constant (Kd) is around 17 nM.

In the case of ACTTGTTTACACTTA, the binding signal was 1.09 Kd / Kd of best base at the position.

The term Kd denotes the equilibrium constant for the complex coming apart. The low end stands for a tighter complex, the high end for a looser complex.
